Common to all, as to test: DAPPL (digital affinity profiling via proximity ligation, sequencing); 10 mM Tris-HCl pH 7.5, 50 mM NaCl, 1 mM DTT, 4% glycerol, room temperature, 30 min; GST-TFs on glutathione beads, 16-mer random dsDNA library, 0.1% formaldehyde crosslink after washing; high values mean tight binding
In one assay the target is T1, FEV (Homo sapiens, UniProt Q99581 1-238).
T1 sequence: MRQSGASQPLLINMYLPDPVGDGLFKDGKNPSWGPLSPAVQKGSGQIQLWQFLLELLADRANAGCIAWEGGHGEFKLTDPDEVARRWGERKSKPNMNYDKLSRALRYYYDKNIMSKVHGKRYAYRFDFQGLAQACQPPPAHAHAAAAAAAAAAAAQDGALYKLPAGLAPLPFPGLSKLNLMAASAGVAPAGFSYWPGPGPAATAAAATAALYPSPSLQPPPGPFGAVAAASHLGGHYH
As to conditions: protein: recombinant; tags: N-terminal GST; dsDNA, one strand shown. A digest of the protocol:
(§1)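 Human transcription factors carrying a GST fusion were produced in yeast, bound to glutathione beads, tagged with DNA barcodes and pooled together with a tag-only sample. Each pool was held with 200 nmole of a random double-stranded 16-mer DNA library in Tris/NaCl/DTT/glycerol buffer for 30 min at room temperature, then washed, crosslinked in 0.1% formaldehyde, proximity-ligated with BsaI/T4 ligase (1 h, 37 °C), PCR-amplified and sequenced on an Illumina NextSeq500. Binding signal is the read frequency of each hexamer for a given factor divided by its frequency in the tag-only sample.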

For another assay, the target named is ETV5 (Homo sapiens, UniProt P41161 1-510). As to conditions: protein: recombinant; tags: N-terminal GST; dsDNA, one strand shown. The essentials:
as §1

In the next assay the target is HSF1 (Homo sapiens, UniProt Q00613 1-529). As to conditions: protein: recombinant; tags: N-terminal GST; chain copies: 3; dsDNA, one strand shown. The essentials:
as §1

For a further assay, the target named is T2, SPIC (Homo sapiens, UniProt Q8N5J4 1-248).
T2 sequence: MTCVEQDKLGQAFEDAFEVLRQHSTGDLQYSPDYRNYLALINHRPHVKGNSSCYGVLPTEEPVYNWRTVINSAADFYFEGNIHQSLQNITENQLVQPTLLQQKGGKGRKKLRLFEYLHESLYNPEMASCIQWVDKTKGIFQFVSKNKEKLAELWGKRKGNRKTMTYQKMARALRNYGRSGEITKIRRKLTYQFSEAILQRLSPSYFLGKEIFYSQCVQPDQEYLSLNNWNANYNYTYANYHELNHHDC
The conditions noted are these: protein: recombinant; tags: N-terminal GST; dsDNA, one strand shown. A digest of the protocol: as §1

Another assay has as its target ELF4 (Homo sapiens, UniProt Q99607 1-663). The conditions noted are these: protein: recombinant; tags: N-terminal GST; dsDNA, one strand shown. The essentials:
as §1

A further assay concerns the target T3, ELK4 (Homo sapiens, UniProt P28324-2 1-405).
T3 sequence: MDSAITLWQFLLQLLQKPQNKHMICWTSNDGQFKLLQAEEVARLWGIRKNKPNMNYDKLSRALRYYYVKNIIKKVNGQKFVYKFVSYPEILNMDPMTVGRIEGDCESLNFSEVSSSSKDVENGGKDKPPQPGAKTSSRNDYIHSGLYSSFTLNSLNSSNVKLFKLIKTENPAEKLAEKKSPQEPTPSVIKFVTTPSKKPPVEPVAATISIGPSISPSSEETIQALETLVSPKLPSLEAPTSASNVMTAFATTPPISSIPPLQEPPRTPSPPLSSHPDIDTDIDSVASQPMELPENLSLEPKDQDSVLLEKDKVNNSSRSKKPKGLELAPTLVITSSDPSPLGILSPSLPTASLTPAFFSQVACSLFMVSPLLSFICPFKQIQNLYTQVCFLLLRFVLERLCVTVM
The conditions noted are these: protein: recombinant; tags: N-terminal GST; dsDNA, one strand shown. A digest of the protocol: as §1

For the next assay, the target named is T4, ETV2 (Homo sapiens, UniProt O00321 1-342).
T4 sequence: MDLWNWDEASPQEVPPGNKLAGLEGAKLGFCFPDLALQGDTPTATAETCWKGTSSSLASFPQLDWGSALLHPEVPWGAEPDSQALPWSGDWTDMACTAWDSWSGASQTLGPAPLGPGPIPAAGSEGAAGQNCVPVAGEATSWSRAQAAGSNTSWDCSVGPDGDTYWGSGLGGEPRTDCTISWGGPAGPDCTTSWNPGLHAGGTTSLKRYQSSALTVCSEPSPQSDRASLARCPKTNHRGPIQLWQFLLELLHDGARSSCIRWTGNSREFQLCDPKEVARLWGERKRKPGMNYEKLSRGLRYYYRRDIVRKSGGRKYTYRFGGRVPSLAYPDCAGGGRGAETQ
As to conditions: protein: recombinant; tags: N-terminal GST; dsDNA, one strand shown. A digest of the protocol: as §1

A further assay deals with T5, ELF3 (Homo sapiens, UniProt P78545 1-371).
T5 sequence: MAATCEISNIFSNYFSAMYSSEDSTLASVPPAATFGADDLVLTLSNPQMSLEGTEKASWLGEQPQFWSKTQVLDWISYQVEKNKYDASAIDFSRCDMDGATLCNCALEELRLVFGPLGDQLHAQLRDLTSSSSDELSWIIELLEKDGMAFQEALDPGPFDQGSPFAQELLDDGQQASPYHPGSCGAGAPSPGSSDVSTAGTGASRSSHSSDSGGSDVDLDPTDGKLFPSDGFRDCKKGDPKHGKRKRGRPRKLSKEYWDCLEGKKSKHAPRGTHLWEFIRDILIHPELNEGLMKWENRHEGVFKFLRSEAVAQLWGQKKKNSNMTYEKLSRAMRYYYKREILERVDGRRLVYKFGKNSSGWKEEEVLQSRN
As to conditions: protein: recombinant; tags: N-terminal GST; dsDNA, one strand shown. The essentials:
as §1

A further assay has as its target CRX (Homo sapiens, UniProt O43186 1-299). As to conditions: protein: recombinant; tags: N-terminal GST; dsDNA, one strand shown. A digest of the protocol:
as §1

A further assay addresses ETV1 (Homo sapiens, UniProt P50549 1-477). The conditions noted are these: protein: recombinant; tags: N-terminal GST; dsDNA, one strand shown. The essentials: as §1
For the next assay, the target named is T6, ERF (Homo sapiens, UniProt P50548 1-548).
T6 sequence: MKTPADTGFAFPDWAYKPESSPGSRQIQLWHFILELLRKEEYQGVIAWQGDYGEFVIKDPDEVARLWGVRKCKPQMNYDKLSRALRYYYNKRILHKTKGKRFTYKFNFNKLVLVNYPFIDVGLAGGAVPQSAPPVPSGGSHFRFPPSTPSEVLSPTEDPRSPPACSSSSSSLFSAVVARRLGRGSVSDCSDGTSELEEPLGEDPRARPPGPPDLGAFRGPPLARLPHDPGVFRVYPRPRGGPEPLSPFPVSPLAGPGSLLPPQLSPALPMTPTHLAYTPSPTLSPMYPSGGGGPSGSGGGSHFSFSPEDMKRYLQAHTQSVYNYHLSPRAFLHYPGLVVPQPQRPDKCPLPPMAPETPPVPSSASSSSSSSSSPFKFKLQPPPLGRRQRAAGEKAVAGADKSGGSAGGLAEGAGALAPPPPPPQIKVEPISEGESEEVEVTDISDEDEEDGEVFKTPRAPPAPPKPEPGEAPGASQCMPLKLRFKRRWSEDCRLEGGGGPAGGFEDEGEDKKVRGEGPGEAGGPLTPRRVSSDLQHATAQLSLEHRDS
The conditions noted are these: protein: recombinant; tags: N-terminal GST; dsDNA, one strand shown. The essentials: as §1

In the next assay the target is T7, ETV3L (Homo sapiens, UniProt Q6ZN32 1-361).
T7 sequence: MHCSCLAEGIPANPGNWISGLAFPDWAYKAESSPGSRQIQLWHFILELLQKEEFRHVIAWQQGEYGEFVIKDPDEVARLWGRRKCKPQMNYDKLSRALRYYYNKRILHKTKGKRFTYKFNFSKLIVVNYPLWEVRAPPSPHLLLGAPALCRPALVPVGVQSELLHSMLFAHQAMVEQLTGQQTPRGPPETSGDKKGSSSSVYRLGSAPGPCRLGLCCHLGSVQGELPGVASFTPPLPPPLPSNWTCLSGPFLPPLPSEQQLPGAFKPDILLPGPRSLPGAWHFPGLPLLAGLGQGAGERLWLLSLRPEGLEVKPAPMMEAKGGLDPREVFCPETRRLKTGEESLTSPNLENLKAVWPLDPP
The conditions noted are these: protein: recombinant; tags: N-terminal GST; dsDNA, one strand shown. A digest of the protocol:
as §1

Another assay deals with T8, ETS2 (Homo sapiens, UniProt P15036 1-469).
T8 sequence: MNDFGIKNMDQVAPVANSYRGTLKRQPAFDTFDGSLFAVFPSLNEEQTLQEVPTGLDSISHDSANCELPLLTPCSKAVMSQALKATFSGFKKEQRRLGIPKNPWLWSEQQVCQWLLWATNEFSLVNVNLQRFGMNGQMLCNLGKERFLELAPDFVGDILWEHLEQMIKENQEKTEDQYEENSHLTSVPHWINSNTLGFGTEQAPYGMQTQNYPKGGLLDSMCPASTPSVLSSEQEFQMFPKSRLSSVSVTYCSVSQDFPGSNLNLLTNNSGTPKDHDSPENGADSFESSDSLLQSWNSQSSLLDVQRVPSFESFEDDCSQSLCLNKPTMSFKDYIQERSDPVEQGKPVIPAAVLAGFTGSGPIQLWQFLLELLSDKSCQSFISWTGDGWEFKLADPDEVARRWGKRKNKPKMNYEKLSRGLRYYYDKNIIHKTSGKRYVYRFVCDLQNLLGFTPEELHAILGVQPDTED
As to conditions: protein: recombinant; tags: N-terminal GST; dsDNA, one strand shown. A digest of the protocol:
as §1

A further assay addresses T9, SPDEF (Homo sapiens, UniProt O95238 1-335).
T9 sequence: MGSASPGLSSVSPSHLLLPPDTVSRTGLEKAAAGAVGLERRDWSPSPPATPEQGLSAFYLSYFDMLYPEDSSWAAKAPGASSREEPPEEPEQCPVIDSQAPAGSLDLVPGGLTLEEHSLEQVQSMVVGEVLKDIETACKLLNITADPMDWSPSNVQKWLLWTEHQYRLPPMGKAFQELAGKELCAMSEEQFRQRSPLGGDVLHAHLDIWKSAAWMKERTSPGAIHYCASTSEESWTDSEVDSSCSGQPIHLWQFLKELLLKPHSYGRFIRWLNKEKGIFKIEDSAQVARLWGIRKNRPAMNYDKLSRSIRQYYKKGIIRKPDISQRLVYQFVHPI
The conditions noted are these: protein: recombinant; tags: N-terminal GST; dsDNA, one strand shown. A digest of the protocol: as §1

Another assay concerns the target T10, ETV7 (Homo sapiens, UniProt Q9Y603 1-341).
T10 sequence: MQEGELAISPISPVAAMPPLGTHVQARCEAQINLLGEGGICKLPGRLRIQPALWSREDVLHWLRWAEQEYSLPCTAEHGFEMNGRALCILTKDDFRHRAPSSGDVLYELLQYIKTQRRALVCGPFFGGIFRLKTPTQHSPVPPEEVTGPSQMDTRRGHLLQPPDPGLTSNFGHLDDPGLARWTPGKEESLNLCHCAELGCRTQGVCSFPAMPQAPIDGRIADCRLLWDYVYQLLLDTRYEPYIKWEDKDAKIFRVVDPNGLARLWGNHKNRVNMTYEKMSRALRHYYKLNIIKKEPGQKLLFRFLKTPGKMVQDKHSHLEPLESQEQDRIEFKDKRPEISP
As to conditions: protein: recombinant; tags: N-terminal GST; dsDNA, one strand shown. The essentials: as §1

The target in a further assay is T11, ELF5 (Homo sapiens, UniProt Q9UKW6-2 1-255).
T11 sequence: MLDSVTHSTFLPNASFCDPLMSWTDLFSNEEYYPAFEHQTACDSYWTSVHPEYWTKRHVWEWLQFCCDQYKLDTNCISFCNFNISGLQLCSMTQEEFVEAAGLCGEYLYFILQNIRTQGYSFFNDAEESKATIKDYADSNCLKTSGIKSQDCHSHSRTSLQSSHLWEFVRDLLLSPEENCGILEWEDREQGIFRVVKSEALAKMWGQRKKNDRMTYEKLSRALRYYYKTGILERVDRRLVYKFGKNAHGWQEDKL
The conditions noted are these: protein: recombinant; tags: N-terminal GST; dsDNA, one strand shown. The essentials: as §1

In another assay the target is T12, ETV3 (Homo sapiens, UniProt P41162-2 1-143).
T12 sequence: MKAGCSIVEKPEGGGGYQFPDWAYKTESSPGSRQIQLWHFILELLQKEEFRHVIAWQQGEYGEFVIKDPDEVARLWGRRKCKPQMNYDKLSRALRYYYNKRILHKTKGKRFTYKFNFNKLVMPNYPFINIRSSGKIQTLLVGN
The conditions noted are these: protein: recombinant; tags: N-terminal GST; dsDNA, one strand shown. The essentials: as §1

For another assay, the target named is ETV6 (Homo sapiens, UniProt P41212 1-452). As to conditions: protein: recombinant; tags: N-terminal GST; dsDNA, one strand shown. A digest of the protocol: as §1
ETV6, sequence (P41212 whole entry): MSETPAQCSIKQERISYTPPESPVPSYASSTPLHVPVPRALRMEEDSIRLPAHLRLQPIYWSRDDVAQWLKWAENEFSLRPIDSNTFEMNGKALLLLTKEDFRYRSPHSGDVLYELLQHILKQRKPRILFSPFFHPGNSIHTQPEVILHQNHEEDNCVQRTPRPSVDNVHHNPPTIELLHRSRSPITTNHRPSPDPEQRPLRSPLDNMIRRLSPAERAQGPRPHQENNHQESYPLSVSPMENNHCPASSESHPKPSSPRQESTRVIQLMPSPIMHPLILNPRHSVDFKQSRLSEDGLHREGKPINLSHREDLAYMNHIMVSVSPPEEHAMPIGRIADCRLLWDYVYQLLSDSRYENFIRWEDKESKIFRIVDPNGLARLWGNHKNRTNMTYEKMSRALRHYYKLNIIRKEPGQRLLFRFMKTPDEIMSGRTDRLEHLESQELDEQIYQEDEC

This note sets out measurements from article PMC7862700, “An all-to-all approach to the identification of sequence-specific readers for epigenetic DNA modifications on cytosine”.

HSF1, sequence (Q00613 whole entry): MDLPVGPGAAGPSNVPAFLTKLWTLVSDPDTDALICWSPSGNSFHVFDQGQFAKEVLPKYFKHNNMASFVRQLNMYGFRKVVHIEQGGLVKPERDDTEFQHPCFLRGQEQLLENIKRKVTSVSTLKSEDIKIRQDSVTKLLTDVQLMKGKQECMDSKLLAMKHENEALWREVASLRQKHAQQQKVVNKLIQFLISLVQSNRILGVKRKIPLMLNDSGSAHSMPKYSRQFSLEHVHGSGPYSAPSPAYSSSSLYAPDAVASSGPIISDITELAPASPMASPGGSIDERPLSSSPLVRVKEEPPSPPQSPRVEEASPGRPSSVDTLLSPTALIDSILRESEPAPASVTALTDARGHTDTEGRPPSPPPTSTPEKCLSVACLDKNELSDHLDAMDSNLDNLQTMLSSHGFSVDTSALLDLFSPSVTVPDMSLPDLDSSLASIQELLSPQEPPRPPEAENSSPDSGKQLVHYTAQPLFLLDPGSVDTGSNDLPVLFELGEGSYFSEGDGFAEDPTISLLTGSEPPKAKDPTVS
ETV1, sequence (P50549 whole entry): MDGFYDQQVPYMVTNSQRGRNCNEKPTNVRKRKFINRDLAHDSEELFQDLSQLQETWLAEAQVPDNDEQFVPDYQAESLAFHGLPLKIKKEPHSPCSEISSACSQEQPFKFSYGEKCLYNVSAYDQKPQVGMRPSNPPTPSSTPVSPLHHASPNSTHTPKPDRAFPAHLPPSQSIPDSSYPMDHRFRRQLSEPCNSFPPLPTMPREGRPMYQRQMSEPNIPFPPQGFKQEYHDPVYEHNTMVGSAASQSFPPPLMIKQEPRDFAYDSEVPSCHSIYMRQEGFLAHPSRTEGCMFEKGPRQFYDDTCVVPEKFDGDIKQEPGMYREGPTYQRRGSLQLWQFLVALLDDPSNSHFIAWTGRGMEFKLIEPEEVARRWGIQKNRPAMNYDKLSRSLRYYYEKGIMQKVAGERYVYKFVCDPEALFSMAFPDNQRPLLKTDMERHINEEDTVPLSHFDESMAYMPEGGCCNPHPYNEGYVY
CRX, sequence (O43186 whole entry): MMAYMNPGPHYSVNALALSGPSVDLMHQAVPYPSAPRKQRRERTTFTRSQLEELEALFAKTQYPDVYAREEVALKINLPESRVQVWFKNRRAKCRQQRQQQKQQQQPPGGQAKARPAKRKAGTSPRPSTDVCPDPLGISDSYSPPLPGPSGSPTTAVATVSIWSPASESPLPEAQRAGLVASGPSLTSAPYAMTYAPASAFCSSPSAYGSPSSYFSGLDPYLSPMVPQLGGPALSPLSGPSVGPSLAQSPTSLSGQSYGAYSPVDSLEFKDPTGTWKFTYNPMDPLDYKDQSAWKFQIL
ELF4, sequence (Q99607 whole entry): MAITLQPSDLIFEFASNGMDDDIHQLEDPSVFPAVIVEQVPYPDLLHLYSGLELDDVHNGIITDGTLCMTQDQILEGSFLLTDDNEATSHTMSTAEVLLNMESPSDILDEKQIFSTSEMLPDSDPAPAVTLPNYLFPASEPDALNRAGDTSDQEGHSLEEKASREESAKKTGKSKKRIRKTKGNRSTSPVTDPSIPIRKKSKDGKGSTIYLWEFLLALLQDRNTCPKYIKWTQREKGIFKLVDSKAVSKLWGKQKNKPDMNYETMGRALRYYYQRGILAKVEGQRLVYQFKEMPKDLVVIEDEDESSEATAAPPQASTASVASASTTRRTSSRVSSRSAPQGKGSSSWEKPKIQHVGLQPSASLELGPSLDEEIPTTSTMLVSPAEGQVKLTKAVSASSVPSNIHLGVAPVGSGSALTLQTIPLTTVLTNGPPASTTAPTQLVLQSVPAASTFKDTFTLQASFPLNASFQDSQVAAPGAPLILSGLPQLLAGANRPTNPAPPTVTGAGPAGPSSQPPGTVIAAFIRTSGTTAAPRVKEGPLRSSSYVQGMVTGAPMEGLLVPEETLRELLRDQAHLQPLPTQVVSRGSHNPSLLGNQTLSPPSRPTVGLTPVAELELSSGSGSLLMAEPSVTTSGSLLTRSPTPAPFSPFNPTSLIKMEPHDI
ETV5, sequence (P41161 whole entry): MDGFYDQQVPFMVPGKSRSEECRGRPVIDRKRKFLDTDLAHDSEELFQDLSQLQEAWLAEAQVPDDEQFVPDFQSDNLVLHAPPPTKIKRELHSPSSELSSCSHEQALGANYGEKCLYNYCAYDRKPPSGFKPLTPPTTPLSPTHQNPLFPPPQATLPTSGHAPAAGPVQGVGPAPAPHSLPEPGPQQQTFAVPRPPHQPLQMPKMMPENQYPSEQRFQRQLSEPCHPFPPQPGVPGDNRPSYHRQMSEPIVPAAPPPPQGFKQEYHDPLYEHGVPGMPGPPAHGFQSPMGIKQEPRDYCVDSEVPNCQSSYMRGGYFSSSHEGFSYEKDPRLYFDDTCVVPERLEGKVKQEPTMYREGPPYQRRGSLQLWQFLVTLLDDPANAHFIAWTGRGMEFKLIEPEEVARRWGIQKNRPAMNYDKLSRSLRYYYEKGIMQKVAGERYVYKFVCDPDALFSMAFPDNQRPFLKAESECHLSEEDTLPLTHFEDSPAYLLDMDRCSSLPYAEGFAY

In the case of TTCCGG, the binding signal is 8.68 fold enrichment (6-mer frequency, TF over GST control) with FEV; 6.4 fold enrichment (6-mer frequency, TF over GST control) with ETV5; 1.93 fold enrichment (6-mer frequency, TF over GST control) in the assay with HSF1; 5.6 fold enrichment (6-mer frequency, TF over GST control) with SPIC; 5.4 fold enrichment (6-mer frequency, TF over GST control) with ELF4; 4.67 fold enrichment (6-mer frequency, TF over GST control) with ELK4. Moreover, the binding signal is 5.78 fold enrichment (6-mer frequency, TF over GST control) in the assay with ETV2; 5.14 fold enrichment (6-mer frequency, TF over GST control) with ELF3; 1.33 fold enrichment (6-mer frequency, TF over GST control) with CRX; 6.12 fold enrichment (6-mer frequency, TF over GST control) with ETV1; 4.81 fold enrichment (6-mer frequency, TF over GST control) with ERF; 5.36 fold enrichment (6-mer frequency, TF over GST control) in the assay with ETV3L. In addition, the binding signal with ETS2 was 6 fold enrichment (6-mer frequency, TF over GST control); in the assay with SPDEF it was 6.57 fold enrichment (6-mer frequency, TF over GST control); with ETV7, 5.39 fold enrichment (6-mer frequency, TF over GST control); with ELF5, 8.59 fold enrichment (6-mer frequency, TF over GST control); with ETV3 it was 6.28 fold enrichment (6-mer frequency, TF over GST control); with ETV6, 6.93 fold enrichment (6-mer frequency, TF over GST control).
